Assay results published in PubChem BioAssay (NCATS).
Results filed as inconclusive are left out. Activity calls are given as the source filed them. Calls come from the whole dose curve; as a rule, active = well fitted activation curve with a large enough effect in the main read-out, with a control signal flat (not every such curve was filed as active); inconclusive = small, poorly fitted or top-dose-only effect, or effect the other way, or a change in a side signal; inactive = flat fitted curve, though single readings scatter.

molecular target: 3',5'-cyclic-AMP phosphodiesterase 4B (Homo sapiens) (UniProt Q07343); test: qHTS Assay for Inhibitors of PDE-IV (AID 607); settings: HEK293 ACTOne CNG channel cells, membrane potential fluorescence; series mostly up to 22.9 µM; activation (PDE inhibition): at the top concentration; note: % of control where 0% means no effect
Summary of the method: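 HEK293 ACTOne cells with CNG channel (1000/well), endogenous PDE4; membrane potential dye, compounds up to 22.9 uM final. Fluorescence Ex 535/Em 590; RO 20-1724 (100 uM final) as reference.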

Chain of 3',5'-cyclic-AMP phosphodiesterase 4B (Homo sapiens) (Q07343 whole entry, looked up): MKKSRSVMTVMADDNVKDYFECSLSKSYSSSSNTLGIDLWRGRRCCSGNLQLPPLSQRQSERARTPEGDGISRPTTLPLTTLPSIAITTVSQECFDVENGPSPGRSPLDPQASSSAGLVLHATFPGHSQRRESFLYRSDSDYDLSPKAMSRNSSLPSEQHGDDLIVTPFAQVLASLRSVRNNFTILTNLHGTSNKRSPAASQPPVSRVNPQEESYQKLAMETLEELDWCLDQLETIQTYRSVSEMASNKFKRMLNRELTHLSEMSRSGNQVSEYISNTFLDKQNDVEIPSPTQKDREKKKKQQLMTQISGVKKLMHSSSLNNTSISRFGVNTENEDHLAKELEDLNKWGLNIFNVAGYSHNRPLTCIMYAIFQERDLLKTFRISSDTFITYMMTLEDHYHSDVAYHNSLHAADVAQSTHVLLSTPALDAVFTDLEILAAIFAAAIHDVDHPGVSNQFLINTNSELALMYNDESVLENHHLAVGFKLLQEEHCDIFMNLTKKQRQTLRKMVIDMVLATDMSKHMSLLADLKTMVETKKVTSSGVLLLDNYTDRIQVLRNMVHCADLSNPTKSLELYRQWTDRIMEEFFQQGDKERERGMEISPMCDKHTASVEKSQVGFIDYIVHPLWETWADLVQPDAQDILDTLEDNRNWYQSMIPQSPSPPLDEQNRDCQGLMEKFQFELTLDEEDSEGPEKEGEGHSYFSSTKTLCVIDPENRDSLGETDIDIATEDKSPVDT

Q: `COc1ccc(CNC(=O)[C@H]2C[C@@H]2[C@H](NP(=O)(c2ccccc2)c2ccccc2)c2ccccc2)cc1OC` was tested. Which “activation (PDE inhibition)” value did it give?
A: 13% (inactive)

Q: How did the “activation (PDE inhibition)” value turn out when `COC(=O)[C@@]1(Cc2ccc(OC)cc2)[C@H]2c3cc(C(=O)N(C)C)n(CCO)c3C[C@H]2CN1C(=O)c1ccccc1` was run?
A: -3.51% (inactive)

Q: How did the “activation (PDE inhibition)” value turn out when `O=C(NCc1ccccn1)[C@H]1C[C@@H]1[C@H](NP(=O)(c1ccccc1)c1ccccc1)c1ccccc1` was run?
A: 16.3% (inactive)

Q: With `CS(=O)(=O)c1ccc(CNC(=O)[C@@H]2C[C@H]2[C@@H](NP(=O)(c2ccccc2)c2ccccc2)c2ccccc2)cc1` as the compound, how does the “activation (PDE inhibition)” value read?
A: 23.4% (inactive)

Q: With `COC(=O)[C@@]1(Cc2ccc(F)cc2)[C@H]2c3cc(C(=O)N(C)C)n(Cc4nc5ccccc5[nH]4)c3C[C@H]2CN1C(=O)c1ccccc1` as the compound, how does the “activation (PDE inhibition)” value read?
A: 8.34% (inactive)

Q: Which “activation (PDE inhibition)” value does the source give for `COC(=O)[C@@]1(Cc2ccc(F)cc2)[C@H]2c3cc(C(=O)N4CCCC4)n(CC4CC4)c3C[C@H]2CN1C(=O)c1ccccc1` here?
A: -1.54% (inactive)
